CYP2C9 inh = human CYP2C9 inhibition; P11712; CYP2C9 Supersomes, luciferin-H conversion, luminescence; actives 20% (n = 96,000); inhibition, % at 5 µM;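 active = blocking of liver enzyme CYP2C9 beyond about 50% at 5 µM, limit read from the data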
Target sequence (P11712 whole entry, looked up): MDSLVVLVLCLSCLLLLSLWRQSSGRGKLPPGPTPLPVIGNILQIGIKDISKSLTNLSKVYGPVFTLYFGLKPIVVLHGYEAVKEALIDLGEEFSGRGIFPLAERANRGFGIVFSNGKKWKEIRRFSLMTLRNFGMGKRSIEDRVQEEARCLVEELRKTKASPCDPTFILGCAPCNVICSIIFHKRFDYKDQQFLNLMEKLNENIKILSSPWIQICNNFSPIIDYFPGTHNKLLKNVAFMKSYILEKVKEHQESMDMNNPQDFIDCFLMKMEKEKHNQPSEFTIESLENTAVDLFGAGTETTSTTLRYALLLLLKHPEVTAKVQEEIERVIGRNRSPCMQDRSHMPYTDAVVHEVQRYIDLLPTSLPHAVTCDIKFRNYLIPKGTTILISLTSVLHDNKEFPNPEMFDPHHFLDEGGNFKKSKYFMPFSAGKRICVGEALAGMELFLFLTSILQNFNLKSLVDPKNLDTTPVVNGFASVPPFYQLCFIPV
CYP2C9 activ = CYP2C9 (human) activation; actives 1.4% (n = 96,000); recombinant CYP2C9, luciferin-H conversion, luminescence; stronger effect = higher value; factor 1 = untreated enzyme, 0 = blocked; AID 1024; activation factor at 5 µM;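 active = activation factor of 2 or more for CYP2C9 at a 5 µM dose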
CYP2C19 act = activators of human cytochrome P450 2C19. P33261. recombinant CYP2C19, luciferin-H EGE luminescence; stronger effect = higher value; 0 = fully inhibited enzyme, 1 = untreated enzyme. activation factor at 5 µM. 96,000 tested, under 10 active. AID 1025;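 active = activation factor of at least 2 at 5 µM in the primary screen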
CYP2C19 inh = inhibitors of human CYP2C19 | CYP2C19 Supersomes, luciferin-H EGE luminescence, 30 min | AID 778 | actives 21% (n = 96,000) | inhibition, % at 5 µM;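 active = CYP2C19 inhibition above a set limit at 5 µM in the primary screen, cut at about 50% in these data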
Cav3 T inh = blocks human Cav3.2 T-type calcium channel; B-score at 10 µM; actives 4% (n = 100,000); O95180; Cav3.2-expressing cells, Fluo-4 calcium fluorescence FDSS; stronger effect = lower value;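 active = single-dose well whose peak fluorescence ratio is a statistical outlier from its plate by either plate-standardised score or position-corrected B-score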
Large screens that a line does not name were inactive. Shown are actives, neighbours in structure and some others; about 27% of the full set was active somewhere.

C/C(N)=C(/C#N)C(=O)COC(=O)CSc1ccccc1	none
CCOCCCNC(=S)N1C2CCC1CC(NC(=O)NC1CCCCC1)C2 (stereo not drawn)	none
CC(C)c1ccc(CNC(=O)CSCC(=O)Nc2ccc3ccccc3c2)cc1	none
O=C1CC(Cc2ccccc2)C(=O)N1Cc1ccco1 (stereo not drawn)	none
N#CCC(=O)Nc1ncn(Cc2ccccc2Cl)n1	none
CC1CCCCN1C(=O)CSCC(=O)Nc1nc(-c2cccs2)cs1 (stereo not drawn)	Cav3 T inh -4.9 (no result: CYP2C9 inh, CYP2C9 activ, CYP2C19 act, CYP2C19 inh)
O=C(CO)N/N=C/c1ccc(Cl)cc1	none
CCN(CC)C(=O)c1cc2cc(Br)ccc2oc1=O	none
Cc1cccc(-c2noc(CN(C(=O)c3ccc(Br)o3)C(C)C)n2)c1	CYP2C9 inh 56, Cav3 T inh -4.7
Cn1c(=O)[nH]c(=O)c2c1nc(NC1CCCCC1)n2Cc1ccccc1	none
CC(C)c1ccc(C2C(C#N)=C(N)N3C(=C2C#N)Sc2ccccc23)cc1 (stereo not drawn)	CYP2C19 inh 67
CCOC(=O)C1=C(CSc2nc3c(cc2C#N)CN(C)CC3)OC(N)=C(C#N)C1c1ccccc1 (stereo not drawn)	none
O=C(c1cc(Cl)cc(Cl)c1)N1CCOCC1	none
COC(=O)c1sccc1NC(=O)CN1CCN(c2ccc(F)cc2)CC1	CYP2C9 inh 54
O=C(COc1ccc2c(c1)OCO2)NC12CC3CC(CC(C3)C1)C2	CYP2C9 inh 75, CYP2C19 inh 94
CCOc1cc(CNCCc2ccc(S(N)(=O)=O)cc2)cc(Cl)c1OCc1ccccc1	none
Cc1ccc2c(CSc3nc4nc(C)cc(C)n4n3)cc(=O)oc2c1	none
COc1ccc(/C=C/C(=O)NC(=S)NNC(=O)Cc2cccs2)cc1OC	none
Cn1c(=O)c2c(nc3sccn32)n(C)c1=O	none (no result: CYP2C9 inh, CYP2C9 activ, CYP2C19 act, CYP2C19 inh)
CCOc1ccc(OCc2ccc(C(=O)N3CCCC3)o2)cc1	CYP2C9 inh 57.2
Cc1nc(C)n(CC(O)COc2ccc3cc(Br)ccc3c2)n1 (stereo not drawn)	none
COc1ccc(NC(=O)C2CC(=O)OC2(C)C)cc1 (stereo not drawn)	none
CCN(CC)CCN1C(=O)c2ccccc2NC1c1cc(OC)c(OC)c(OC)c1 (stereo not drawn)	none
CCOc1ccccc1NC(=O)C1CCCN(C(=O)NCc2ccccc2)C1 (stereo not drawn)	CYP2C19 inh 50.8 (no result: Cav3 T inh)
CS(=O)c1nc(-c2ccc(Br)cc2)cc(-c2ccccc2)c1C#N (stereo not drawn)	CYP2C9 inh 83, CYP2C19 inh 57
Cc1ccc(C2CC(c3ccccc3C)n3nc(N)nc3N2)cc1 (stereo not drawn)	none (no result: CYP2C9 inh, CYP2C9 activ, CYP2C19 act, CYP2C19 inh)
O=C(Nc1ccccc1C(F)(F)F)c1ccc(CN2CCC(Cc3ccccc3)CC2)cc1	Cav3 T inh -7.7
COCCn1c(Cc2ccccc2)nnc1SCC(=O)NC(C)C	none
C=CCn1c(SCC(=O)Nc2ccccc2)nc2scc(-c3cccs3)c2c1=O	CYP2C9 inh 100, CYP2C19 inh 83, Cav3 T inh -5.1
O=C(O)C1=C[C@H](c2ccc(F)cc2)C[C@H](OCc2ccc(CO)cc2)O1	none (no result: CYP2C9 inh, CYP2C9 activ, CYP2C19 act, CYP2C19 inh)
COc1ccccc1OCc1ccc(C(=O)NN)cc1	CYP2C19 inh 62
CCOC(=O)c1c(NC(=O)CN(CC)CC)sc2c1CCC2	CYP2C9 inh 52.2
O=C(CC(=O)NC1CCCCC1)N/N=C/c1cccc2ccccc12	none
CCc1ccccc1N(CC)C(=O)CCc1nc(-c2ccc(C)cc2)no1	CYP2C9 inh 54.7
N/C(=N\c1nc2c(c(=O)[nH]1)CCC2)Nc1ccccc1C(F)(F)F	none (no result: CYP2C9 inh, CYP2C9 activ, CYP2C19 act, CYP2C19 inh)
COc1ccc(C(=O)C(CO)Oc2ccccc2OC)cc1OC (stereo not drawn)	none (no result: Cav3 T inh)
COc1ccc(N(CC(=O)NCC2CCCO2)S(=O)(=O)c2c(C)noc2C)cc1 (stereo not drawn)	none
Cc1ccc(S(=O)(=O)CCc2nnc(NC(=O)c3cnccn3)s2)cc1	CYP2C9 inh 51
CS(=O)(=O)NCCSCc1ccco1	none
CC(C)(NC(=O)N1CCCC1)c1cccc(C(C)(C)NC(=O)N2CCCC2)c1	none
Cc1c(NC(=O)OCCSc2nc(N(C)C)nc(N(C)C)n2)sc(=S)n1C	none
O=C(NCCCn1ccnc1)c1cn(-c2ccccc2)nc1-c1ccc(F)cc1	CYP2C9 inh 100, CYP2C19 inh 96
CCOC(=O)C1=C(C)OC(N)=C(C(=O)OCC)C1c1ccncc1 (stereo not drawn)	CYP2C9 inh 99.4, CYP2C19 inh 93.4

Assay outcomes as filed in PubChem.
